Reference: PubChem BioAssay (NCATS)
Inconclusive results are not listed. The source made the active and inactive calls. The call rests on the fitted dose curve; in most records, active means well fitted inhibition curve with a large enough effect; inconclusive means small, poorly fitted or top-dose-only effect; inactive means flat fitted curve, though single readings scatter.

Legend:
Assay in all cases: qHTS profiling for inhibitors of Plasmodium falciparum proliferation (AID 504749); further: nearly all actives have a fitted effect of over 60% in size
Settings in all cases: P. falciparum in erythrocytes, SYBR Green DNA, 72 h; series mostly up to 28.7 µM
CP217 = tested on: CP217
Outline: (§1)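 P. falciparum-infected erythrocytes (0.3% parasitemia, 2.5% hematocrit final) were exposed to compounds for 72 h at 37 C in 5% CO2, then lysed with SYBR Green buffer overnight at room temperature; parasite DNA fluorescence was normalized to artemisinin and DMSO controls.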

CP237 = tested on: CP237
Outline: as §1

CP238 = tested on: CP238
Outline: as §1

CP247 = tested on: CP247
Outline: as §1

CP250 = tested on: CP250
Outline: as §1

CP252 = tested on: CP252
Outline: as §1

CP256 = tested on: CP256
Outline: as §1

CP260 = tested on: CP260
Outline: as §1

CP262 = tested on: CP262
Outline: as §1

CP265 = tested on: CP265
Outline: as §1

CP266 = tested on: CP266
Outline: as §1

CP268 = tested on: CP268
Outline: as §1

CP269 = tested on: CP269
Outline: as §1

CP286 = tested on: CP286
Outline: as §1

CP291 = tested on: CP291
Outline: as §1

CP297 = tested on: CP297
Outline: as §1

CP305 = tested on: CP305
Outline: as §1

CP315 = tested on: CP315
Outline: as §1

CP325 = tested on: CP325
Outline: as §1

CP329 = tested on: CP329
Outline: as §1

Measured: Potency
Potency means the concentration at half of the fitted maximal effect.

COc1ccc(Cl)cc1C(=O)NCCc1ccc(S(=O)(=O)NC(=O)NC2CCCCC2)cc1
inactive: all assays above

O=c1[nH]c(=O)c2[nH]c(=O)[nH]c2[nH]1
inactive: all assays above

COc1ccc2c(c1)C(=O)N(CCc1ccc(S(=O)(=O)NC(=O)NC3CCCCC3)cc1)C(=O)C2(C)C
inactive: all assays above

O=C(Oc1ccccc1C(=O)O)c1ccccc1O
inactive: all assays above

CCOc1ccc2ccccc2c1C(=O)N[C@@H]1C(=O)N2[C@@H]1SC(C)(C)[C@@H]2C(=O)O
inactive: all assays above

Cc1cc(CC(=O)O)n(C)c1C(=O)c1ccc(Cl)cc1
inactive: all assays above

COc1cc(C(=O)N2CCOCC2)cc(OC)c1OC
inactive: all assays above

CC(=O)Nc1ccc(/C=N/NC(N)=S)cc1
inactive: all assays above

Nc1ccc(S(=O)(=O)NC(=O)c2ccccc2)cc1
inactive: all assays above

CC1(C)[C@@H]2CC[C@@]1(C)C(=O)C2
inactive: all assays above

[O-][n+]1cccc(CO)c1
inactive: all assays above

O=C(O)c1ccccc1-c1ccc(C(F)(F)F)cc1
inactive: all assays above

CCCCCCCCCCCCCCCCCCOCC(O)CO (stereo not given)
inactive: all assays above

C[C@](N)(Cc1ccc(O)cc1)C(=O)O
inactive: all assays above

O=C1OC(OC(=O)c2cccnc2Nc2cccc(C(F)(F)F)c2)c2ccccc21 (stereo not given)
inactive: all assays above

Oc1cn2c(n1)Nc1ccc(Cl)c(Cl)c1C2
inactive: all assays above

NC(=O)NNc1ccccc1
inactive: all assays above

C=Cc1c(C)c2cc3[nH]c(cc4nc(cc5nc(cc1[nH]2)C(C)=C5CCC(=O)O)C(CCC(=O)O)=C4C)c(C)c3C=C
inactive: all assays above

O=c1cc[nH]c(=O)[nH]1
inactive: all assays above

NC(=O)NC(=O)Cc1ccccc1
inactive: all assays above

CC(=O)c1ccc2c(c1)N(CCCN(C)C)c1ccccc1S2
inactive: all assays above

Cc1cccc(C)c1NC(=O)CN(CC(=O)O)CC(=O)O
inactive: all assays above

O=C(O)COc1nn(Cc2ccccc2)c2ccccc12
inactive: all assays above

CCN(CC)CCNC(=O)c1cc(Cl)c(N)cc1OC
inactive: all assays above

CCCCN(CCCC)CC(O)c1cc(Cl)cc2c1-c1ccc(Cl)cc1/C2=C/c1ccc(Cl)cc1 (stereo not given)
active: CP217 35.5 nM | CP237 11.2 nM | CP238 28.2 nM | CP247 39.8 nM | CP250 28.2 nM | CP252 35.5 nM | CP256 79.4 nM | CP260 31.6 nM | CP262 33.8 nM | CP265 112 nM | CP266 135 nM | CP268 135 nM | CP269 37.9 nM | CP286 31.6 nM | CP291 37.9 nM | CP297 33.8 nM | CP305 107 nM | CP315 53.6 nM | CP325 42.6 nM | CP329 47.8 nM

Nc1ccc(S(=O)(=O)Nc2ccccc2)cc1
inactive: all assays above

CCCCCCCCCCCCOS(=O)(=O)O
inactive: all assays above

O=C1O[C@H]([C@@H](O)CO)C(O)=C1O
inactive: all assays above
